Data published in PubChem BioAssay (NCI).
Compounds without any hit were thinned out: in the full panel of roughly 79,000, 15% have a hit. The source made the active and inactive calls. Cut-off read from the data, not from the text of the source: active = growth inhibition above about 70%; inactive = the rest.

Columns and labels:
[1] = NCI Yeast Anticancer Drug Screen. Data for the mec2-1 strain (AID 157); conditions: S. cerevisiae mec2-1 strain, stronger effect = higher value
Summary of the method: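 Compounds were applied to mec2-1 yeast cells. Their growth was then compared with that of vehicle-treated cultures to give growth inhibition.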

[2] = NCI Yeast Anticancer Drug Screen. Data for the rad14 strain (AID 159);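 note: 0% = growth of vehicle-treated control cultures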; conditions: S. cerevisiae rad14 strain growth inhibition, stronger effect = higher value
Summary of the method: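 A mutant yeast strain defective in DNA damage repair is treated with compound; inhibition of its growth is scored against untreated, vehicle-exposed cultures.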

[3] = NCI Yeast Anticancer Drug Screen. Data for the sgs1 mgt1 strain (AID 161);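 note: 0% = growth of cultures given vehicle only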; conditions: S. cerevisiae sgs1 mgt1 strain, stronger effect = higher value
Summary of the method: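 Growth of a repair-deficient yeast mutant was monitored after compound treatment and expressed as inhibition relative to vehicle-treated cultures.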

[4] = NCI Yeast Anticancer Drug Screen. Data for the CLN2oe strain (AID 163);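 note: 0% = growth of vehicle-only control cultures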; conditions: S. cerevisiae CLN2oe strain, stronger effect = higher value
Summary of the method: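 Cells of an engineered yeast line with disturbed cell-cycle regulation are treated with compound. Inhibition of growth is then calculated relative to the vehicle-treated reference.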

[5] = NCI Yeast Anticancer Drug Screen. Data for the cln2 rad14 strain (AID 165);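 note: 0% = growth equal to vehicle treated cultures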; conditions: S. cerevisiae cln2 rad14 strain, stronger effect = higher value
Summary of the method: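 Strain: cln2 rad14 yeast, altered in cell cycle control and DNA damage repair. Read-out: growth inhibition vs vehicle.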

[6] = NCI Yeast Anticancer Drug Screen. Data for the bub3 strain (AID 167); conditions: S. cerevisiae bub3 mutant strain, stronger effect = higher value
Summary of the method: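 Steps: expose the mutant yeast strain to compound; grow alongside vehicle-treated cultures; measure growth; express inhibition against the vehicle cultures.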

[7] = NCI Yeast Anticancer Drug Screen. Data for the wt2 strain (AID 169);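 note: 0% = growth of vehicle-treated yeast cultures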; conditions: S. cerevisiae wt2 strain growth inhibition, stronger effect = higher value
Summary of the method: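 Growth of compound-treated yeast is measured and expressed as inhibition relative to vehicle-only controls.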

[8] = NCI Yeast Anticancer Drug Screen. Data for the mlh1 strain (AID 171);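 note: 0% = growth of vehicle-treated control cultures of the same strain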; conditions: S. cerevisiae mlh1 strain growth inhibition, stronger effect = higher value
Summary of the method: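 Test agents were incubated with yeast bearing a defined DNA damage repair or cell cycle control alteration; values are growth inhibition normalised to vehicle-treated cultures.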

[9] = NCI Yeast Anticancer Drug Screen. Data for the sgs1 strain (AID 173);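 note: 0% = growth of vehicle-only control cultures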; conditions: S. cerevisiae sgs1 mutant, stronger effect = higher value
Summary of the method: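 Strain with an altered DNA repair or cell cycle pathway exposed to compound. Growth then measured. Value = inhibition versus vehicle control.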

[10] = NCI Yeast Anticancer Drug Screen. Data for the mlh1 rad18 strain (AID 175); conditions: S. cerevisiae mlh1 rad18 strain growth inhibition, stronger effect = higher value
Summary of the method: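 A repair-deficient yeast strain is exposed to test compound, and growth is scored relative to vehicle-treated controls.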

[11] = NCI Yeast Anticancer Drug Screen. Data for the rad18 strain (AID 177); conditions: S. cerevisiae rad18 mutant growth inhibition, stronger effect = higher value
Summary of the method: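 DNA-repair-defective yeast; compound treatment; growth inhibition scored against vehicle.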

[12] = NCI Yeast Anticancer Drug Screen. Data for the rad52 strain (AID 147);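 note: 0% = growth of vehicle-treated control cultures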; conditions: S. cerevisiae rad52 mutant growth inhibition, stronger effect = higher value
Summary of the method: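 Growth of repair-deficient yeast cells was compared between compound-treated and vehicle-treated cultures to give percent inhibition.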

[13] = NCI Yeast Anticancer Drug Screen. Data for the wt1 strain (AID 149);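 note: 0% = growth of vehicle-treated wt1 cultures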; conditions: S. cerevisiae wt1 strain (SPY 50644) growth inhibition, stronger effect = higher value
Summary of the method: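 Compounds are added to wt1 yeast cultures. Growth is then measured. Inhibition is expressed relative to vehicle-treated controls.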

[14] = NCI Yeast Anticancer Drug Screen. Data for the rad50EPP+ strain (AID 151);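 note: 0% = growth of vehicle-treated control cultures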; conditions: S. cerevisiae rad50 mutant strain, stronger effect = higher value
Summary of the method: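 Measured: growth inhibition of rad50EPP+ yeast. Reference: vehicle-treated controls. Screen uses strains with defined genetic alterations in DNA damage repair or cell cycle control.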

[15] = NCI Yeast Anticancer Drug Screen. Data for the mgt1 strain (AID 153); conditions: S. cerevisiae mgt1 mutant growth inhibition, stronger effect = higher value
Summary of the method: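 Compounds were applied to mgt1 mutant yeast, and growth was then compared against vehicle-treated control cultures to give percent inhibition.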

[16] = NCI Yeast Anticancer Drug Screen. Data for the rad50 strain (AID 155);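 note: 0% = growth of vehicle-only cultures of the same strain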; conditions: S. cerevisiae rad50 strain growth inhibition, stronger effect = higher value
Summary of the method: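 Inhibition values express reduced yeast growth in compound-treated cultures relative to vehicle-treated controls.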

[17] = at 5.0 µM (retest, dose inferred, filed as 0.5)
[18] = at 50.0 µM (retest, dose inferred, filed as 5.0)

Measured: growth inhibition

COC(=O)CSSCc1ccc([N+](=O)[O-])cc1
active: [1]; [18] 96% | [1]; at 50.0 µM 96% | [1]; at 100.0 µM 97% | [2]; at 100.0 µM 98% | [3]; [18] 97% | [3]; at 50.0 µM 94.7% | [4]; at 100.0 µM 95% | [5]; [18] 89% | [5]; at 50.0 µM 93.6% | [6]; at 33.0 µM 71% | [6]; [18] 98% | [6]; at 50.0 µM 96% | [6]; at 100.0 µM 97% | [7]; at 100.0 µM 98% | [8]; at 100.0 µM 99% | [9]; at 33.0 µM 87% | [9]; at 100.0 µM 99% | [10]; [18] 98% | [10]; at 50.0 µM 94.4% | [11]; at 33.0 µM 83% | [11]; at 100.0 µM 97%
inactive: [1]; [17] -8% | [1]; at 11.0 µM 14% | [1]; at 33.0 µM 37% | [2]; at 1.2 µM 0% | [2]; at 3.7 µM 8% | [2]; at 11.0 µM 20% | [2]; at 33.0 µM 48% | [3]; [17] 38% | [4]; at 1.2 µM -1% | [4]; at 3.7 µM -6% | [4]; at 11.0 µM 7% | [4]; at 33.0 µM 43% | [5]; [17] -10% | [6]; at 1.2 µM 1% | [6]; at 3.7 µM 5% | [6]; [17] 43% | [6]; at 11.0 µM 24% | [7]; at 1.2 µM 1% | [7]; at 3.7 µM -3% | [7]; at 11.0 µM 22% | [7]; at 33.0 µM 34% | [8]; at 1.2 µM -4% | [8]; at 3.7 µM 9% | [8]; at 11.0 µM 31% | [8]; at 33.0 µM 67% | [9]; at 1.2 µM -20% | [9]; at 3.7 µM -24% | [9]; at 11.0 µM 33% | [10]; [17] 69% | [11]; at 1.2 µM -2% | [11]; at 3.7 µM 19% | [11]; at 11.0 µM 48%

COC(=O)c1ccc(CCC2=CC(=O)C(Br)=CC2=O)cc1
inactive: [12]; at 1.2 µM 17% | [12]; at 3.7 µM 35% | [12]; at 11.0 µM 47% | [12]; at 33.0 µM 52% | [13]; at 1.2 µM 4% | [13]; at 3.7 µM 3% | [13]; at 11.0 µM 4% | [13]; at 33.0 µM 12% | [13]; at 100.0 µM 28% | [14]; at 1.2 µM 2% | [14]; at 3.7 µM 37% | [14]; at 11.0 µM 42% | [14]; at 33.0 µM 62% | [15]; at 1.2 µM -6% | [15]; at 3.7 µM -1% | [15]; at 11.0 µM -4% | [15]; at 33.0 µM -7% | [15]; at 100.0 µM 24% | [16]; at 1.2 µM -3% | [16]; at 3.7 µM 14% | [16]; [17] 12% | [16]; at 11.0 µM 15% | [16]; at 33.0 µM 18% | [16]; at 50.0 µM 61.1% | [16]; at 100.0 µM 34% | [1]; at 1.2 µM -7% | [1]; at 3.7 µM -15% | [1]; [17] 44% | [1]; at 11.0 µM -12% | [1]; at 33.0 µM -12% | [1]; at 50.0 µM 68.2% | [1]; at 100.0 µM 19% | [2]; at 1.2 µM -6% | [2]; at 3.7 µM 1% | [2]; at 11.0 µM 5% | [2]; at 33.0 µM 8% | [2]; at 100.0 µM 54% | [3]; [17] 10% | [3]; [18] 0% | [3]; at 50.0 µM 20.3% | [4]; at 1.2 µM -11% | [4]; at 3.7 µM -5% | [4]; at 11.0 µM 10% | [4]; at 33.0 µM 7% | [4]; at 100.0 µM 35% | [5]; [17] 4% | [5]; [18] 14% | [5]; at 50.0 µM 38.7% | [6]; at 1.2 µM -20% | [6]; at 3.7 µM -11% | [6]; [17] 8% | [6]; at 11.0 µM -9% | [6]; at 33.0 µM -5% | [6]; [18] 6% | [6]; at 50.0 µM 23.1% | [6]; at 100.0 µM 29% | [7]; at 1.2 µM -12% | [7]; at 3.7 µM 7% | [7]; at 11.0 µM 39% | [8]; at 1.2 µM 0% | [8]; at 3.7 µM -4% | [8]; at 11.0 µM -5% | [8]; at 33.0 µM 5% | [8]; at 100.0 µM 56% | [9]; at 1.2 µM 8% | [9]; at 3.7 µM 26% | [9]; at 11.0 µM 34% | [9]; at 33.0 µM 35% | [10]; [17] 27% | [11]; at 1.2 µM -25% | [11]; at 3.7 µM -8% | [11]; at 11.0 µM -8% | [11]; at 33.0 µM -25% | [11]; at 100.0 µM 40%
active: [12]; at 100.0 µM 72% | [14]; at 100.0 µM 88% | [16]; [18] 99% | [1]; [18] 98% | [7]; at 33.0 µM 88% | [7]; at 100.0 µM 98% | [9]; at 100.0 µM 70% | [10]; [18] 99% | [10]; at 50.0 µM 91.8%

O=Cc1cccc2ccc3ccccc3c12
inactive: [12]; at 1.2 µM -6% | [12]; at 3.7 µM 0% | [12]; at 11.0 µM 7% | [12]; at 33.0 µM 62% | [13]; at 1.2 µM -6% | [13]; at 3.7 µM -5% | [13]; at 11.0 µM -8% | [13]; at 33.0 µM 7% | [13]; at 100.0 µM 52% | [14]; at 1.2 µM 5% | [14]; at 3.7 µM 15% | [14]; at 11.0 µM 36% | [15]; at 1.2 µM -2% | [15]; at 3.7 µM -4% | [15]; at 11.0 µM -3% | [15]; at 33.0 µM 32% | [16]; at 1.2 µM -7% | [16]; at 3.7 µM -12% | [16]; [17] -102% | [16]; at 11.0 µM 12% | [1]; at 1.2 µM -1% | [1]; at 3.7 µM -1% | [1]; [17] -45% | [1]; at 11.0 µM 1% | [1]; at 33.0 µM 1% | [1]; [18] 41% | [2]; at 1.2 µM -1% | [2]; at 3.7 µM 1% | [2]; at 11.0 µM 9% | [3]; [17] -56% | [4]; at 1.2 µM -1% | [4]; at 3.7 µM 0% | [4]; at 11.0 µM 9% | [4]; at 33.0 µM 15% | [5]; [17] -52% | [5]; [18] 2% | [6]; at 1.2 µM -7% | [6]; at 3.7 µM -4% | [6]; [17] -54% | [6]; at 11.0 µM -3% | [6]; at 33.0 µM 4% | [7]; at 1.2 µM -2% | [7]; at 3.7 µM -2% | [7]; at 11.0 µM -3% | [7]; at 33.0 µM 26% | [8]; at 1.2 µM 5% | [8]; at 3.7 µM -5% | [8]; at 11.0 µM -2% | [8]; at 33.0 µM 63% | [9]; at 1.2 µM -1% | [9]; at 3.7 µM -2% | [9]; at 11.0 µM 4% | [9]; at 33.0 µM 57% | [10]; [17] -91% | [11]; at 1.2 µM -6% | [11]; at 3.7 µM -2% | [11]; at 11.0 µM 6% | [11]; at 33.0 µM 43%
active: [12]; at 100.0 µM 98% | [14]; at 33.0 µM 77% | [14]; at 100.0 µM 95% | [15]; at 100.0 µM 98% | [16]; at 33.0 µM 94% | [16]; [18] 89% | [16]; at 50.0 µM 99.3% | [16]; at 100.0 µM 97% | [1]; at 50.0 µM 99.5% | [1]; at 100.0 µM 96% | [2]; at 33.0 µM 71% | [2]; at 100.0 µM 99% | [3]; [18] 73% | [3]; at 50.0 µM 98.2% | [4]; at 100.0 µM 88% | [5]; at 50.0 µM 98.7% | [6]; [18] 81% | [6]; at 50.0 µM 98.7% | [6]; at 100.0 µM 97% | [7]; at 100.0 µM 80% | [8]; at 100.0 µM 98% | [9]; at 100.0 µM 99% | [10]; [18] 82% | [10]; at 50.0 µM 98.8% | [11]; at 100.0 µM 98%
